Source: the OligoGym collection

What follows are sequences tested against PRR3 (assay: pooled miR-30 sensor sort-seq; sequence = guide strand). Settings: shRNA.
Note: reference of the scale not given here.

| Sequence | sensor-assay potency score (higher = more potent) |
| --- | --- |
| TTGTCTTCCATAACCTGGGGGT | -0.114 |
| TAACTCTGCACCAGTCACCCAA | -0.887 |
| TCGAGGGTTTCTCTGTTCCTTG | -0.785 |
| TTTTTGGCAAAATGTCGGCAGA | -1.27 |
| TTGATAAGAGACCAGCTTTTGA | -1.38 |
| TAGGAAGTAACTCTGCACCAGT | -0.0951 |
| TTTGTCTTCCATAACCTGGGGG | 0.295 |
| TCCTTGTGAAAGCTTCCCCTGG | -1.31 |
| TCTGCATTGACTCCCCACCAAC | -1.61 |
| TTCTTGATAAGAGACCAGCTTT | -0.745 |
| TCAGTGGTCCCCTTGATCCTGG | -0.862 |
| TGATCCTGGAGGACCTCTGTGA | -0.51 |

What follows are sequences tested against PRR5 in the same assay as above. Settings: shRNA.

| Sequence | sensor-assay potency score (higher = more potent) |
| --- | --- |
| TAGCTTCACACTGAGGGTGATG | -1.08 |
| TAGTCCTCAGTCACGCCCCTGG | -0.743 |
| TGGTCCACCAGGTTCTCCGGGC | -0.928 |
| TCTAGCTTCACACTGAGGGTGA | 0.389 |
| TGTTGTAGCTCTTGGAGCGCAC | -0.639 |
| TTCAGAATCCGAGTCCACGGAC | -1.2 |
| TTGTGGATGCTGTTCCAGGTGG | -1.05 |
| TTCTGTCCCTCATAGAAGCGAA | -1.06 |
| TCACTGAAGAAGAAGTCCCAGG | -0.956 |
| ATCCTCTAGCTTCACACTGAGG | -1.85 |
| TCGTGGGGTACAGTCTGCTGGG | -0.767 |
| ATCTCCGACACAGAGTGCCTGC | -0.984 |

These sequences were tested against PRRX2 in the same assay as above. Settings: shRNA.

| Sequence | sensor-assay potency score (higher = more potent) |
| --- | --- |
| TAGGACTTGAGCAGCGAGGCAG | -0.751 |
| TTCTTCTTCCGCTTGGCGGCGC | -0.268 |
| TCGCTGAGGTTGACGCGCCGGG | -1 |
| TTGGTTTTAATACACAAACTAA | -1.05 |
| TTGAGCAGCGAGGCAGAGCGGC | -1.11 |
| TTGGCCTTGAGACGGAGGCTGG | -0.803 |
| ATAATCTGGACTCAGGGCGGTG | -1.16 |
| TTTCTATTGCTGTCCACCCAGG | -1.08 |
| TAGGGGGACGAGGCTGTCCAGG | -1.31 |
| TAGGGTGGCACTGTGCTGTAGG | 0.726 |
| TTCCTGCGGAACTTGGCGCGGC | -0.664 |
| TTTTCTATTGCTGTCCACCCAG | -0.328 |
